The source of these data is PubChem BioAssay (EPA / NIEHS).

Molecules are shown by their SMILES. Several values for one entry are separate records, joined by “and”; a condition that tells them apart may be missing. Equal entries are not always repeated. Records with an inconclusive call do not appear. Where a structure was tested more than once in an assay, its records may differ in their call. Activity calls are given as the source filed them. Rule for the calls: active = hit-call score of the fitted dose curve at least 0.9, where 1 is the maximum; inconclusive = response in the unintended direction; inactive = score below 0.9.

For orientation: AC50 means the concentration giving half of the maximal activity seen.

Tested on in one assay: not listed separately
Kind of assay: TOX21_p53_BLA_p2_viability: Viability Assessment in the Tox21 HCT-116 p53 Agonism Beta-lactamase Assay, Phase 2 (AID 2283591).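 Note: compound exposure lasted 16 h at 37 °C; actives lower the ATP signal meaning cytotoxicity.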 The gist of the method:
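HCT-116 p53-bla cells (4000/well) rested 5 h at 37C, then received compounds in DMSO (217-fold dilution) for 16 h at 37C, 5% CO2. After the CCF4 read, CellTiter-Glo was added; ATP luminescence was read after 30 min at room temperature.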
On to `O=C1C(Cl)=C(Cl)C(=O)c2ccccc21`, for which the AC50 is 15 µM (active) and the outcome was inactive.
With `Cl/C=C\C[N+]12CN3CN(CN(C3)C1)C2`, the molecule was classed as inactive.
On to `CC(Br)C(=O)O` (stereo not drawn), for which the molecule was called inactive.
The same measure, in the same setting: with `CC(=O)c1cc(C(C)(C)C)cc2c1CCC2(C)C` the entry was “inactive”.
Same read-out and setting: the entry for `COC(=O)c1sccc1S(=O)(=O)NC(=O)Nc1nc(C)nc(OC)n1` is “inactive”; for `CC(C)c1cccc(C(C)C)c1O` it is “inactive”; for `Cc1cc(=O)[nH]o1` it is “inactive”.
Consider `C[C@H]1CCCC(=O)CCC/C=C/c2cc(O)cc(O)c2C(=O)O1`, for which the call was inactive.
On the same count and under the same terms, the entry for `Clc1ccc(C2(Cn3cncn3)CC(Br)CO2)c(Cl)c1` (stereo not drawn) is “inactive”; for `COc1ccc(C=O)cc1OC` it is “inactive”; for `CCCCCCCCCl` it is “inactive”.
Still for that read-out and setting: the entry for `C(=NC1CCCCC1)=NC1CCCCC1` is “inactive”; for `Nc1ncc([N+](=O)[O-])s1` it is “inactive”.

The target in the next assay is Cellular tumor antigen p53 (Homo sapiens) (UniProt P04637). Briefly: TOX21_p53_BLA_p2_ratio: Tox21 HCT-116 p53 Agonism Beta-lactamase Assay, Ratio, Phase 2 (AID 2283592). An outline of the steps:
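Read-out is the blue/green (460/530 nm, 405 nm excitation) ratio after 2 h CCF4-AM loading, fitted as gain versus DMSO. Compounds, pinned at 217-fold dilution from DMSO stocks, stayed 16 h on HCT-116 beta-lactamase reporter cells seeded 5 h earlier.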
`O=C1C(Cl)=C(Cl)C(=O)c2ccccc21`: the outcome was inactive.
In the case of `Cl/C=C\C[N+]12CN3CN(CN(C3)C1)C2`, the result was inactive.
On the same count and under the same terms, with `CC(Br)C(=O)O` (stereo not drawn) the entry was “inactive”; with `CC(=O)c1cc(C(C)(C)C)cc2c1CCC2(C)C`, “inactive”; with `COC(=O)c1sccc1S(=O)(=O)NC(=O)Nc1nc(C)nc(OC)n1`, “inactive”.
The same measure, in the same setting: the entry for `CC(C)c1cccc(C(C)C)c1O` is “inactive”; for `Cc1cc(=O)[nH]o1` it is “inactive”.
For `C[C@H]1CCCC(=O)CCC/C=C/c2cc(O)cc(O)c2C(=O)O1`, the AC50 was 11.7 µM (active) and the outcome was inactive.
On to `Clc1ccc(C2(Cn3cncn3)CC(Br)CO2)c(Cl)c1` (stereo not drawn), for which the AC50 was 69.2 µM (active).
In the case of `COc1ccc(C=O)cc1OC`, the result was inactive.
Still for that read-out and setting: with `CCCCCCCCCl` the entry was “inactive”.
`C(=NC1CCCCC1)=NC1CCCCC1`: the outcome was inactive.
Turning to `CC(C)C1CCC(Cc2ccc(Cl)cc2)C1(O)Cn1cncn1` (stereo not drawn), the AC50 was 67.8 µM (active).
Regarding `Nc1ncc([N+](=O)[O-])s1`, the outcome was inactive.

Tested on in another assay: not listed separately
Kind of assay: TOX21_p53_BLA_p3_viability: Viability Assessment in the Tox21 HCT-116 p53 Agonism Beta-lactamase Assay, Phase 3 (AID 2283593).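 Note: cells exposed to compound for 16 h before reading.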 An outline of the steps: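 HCT-116 cells (4000/well) rested 5 h at 37C, then got DMSO compounds by pin tool (217-fold dilution) for 16 h at 37C, 5% CO2. After the bla read, CellTiter-Glo was added and luminescence read at 30 min, room temperature.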
With `O=C1C(Cl)=C(Cl)C(=O)c2ccccc21`, the AC50 is 30.9 µM (active) and 46.2 µM (active).
As for `Cl/C=C\C[N+]12CN3CN(CN(C3)C1)C2`, the call was inactive.
On the same count and under the same terms, the entry for `CC(Br)C(=O)O` (stereo not drawn) is “inactive”; for `CC(=O)c1cc(C(C)(C)C)cc2c1CCC2(C)C` it is “inactive”.
Same read-out and setting: the entry for `COC(=O)c1sccc1S(=O)(=O)NC(=O)Nc1nc(C)nc(OC)n1` is “inactive”; for `CC(C)c1cccc(C(C)C)c1O` it is “inactive”; for `Clc1ccc(C2(Cn3cncn3)CC(Br)CO2)c(Cl)c1` (stereo not drawn) it is “inactive”.
On the same count and under the same terms, the entry for `COc1ccc(C=O)cc1OC` is “inactive”.
`CCCCCCCCCl`: the molecule was called inactive.
As to `C(=NC1CCCCC1)=NC1CCCCC1`, the AC50 is 17.7 µM (active) and 30.7 µM (active).
Same read-out and setting: the figure for `CC(C)C1CCC(Cc2ccc(Cl)cc2)C1(O)Cn1cncn1` (stereo not drawn) is 45.7 µM (active).
Take `Nc1ncc([N+](=O)[O-])s1`: the molecule was classed as inactive.

For another assay, the target named is Cellular tumor antigen p53 (Homo sapiens) (UniProt P04637). Kind of assay: TOX21_p53_BLA_p3_ratio: Tox21 HCT-116 p53 Agonism Beta-lactamase Assay, Ratio, Phase 3 (AID 2283596). The gist of the method: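 Cells were seeded at 4000/well, rested 5 h at 37C, then dosed with DMSO compound solutions (217-fold dilution) for 16 h. CCF4-AM substrate was loaded for 2 h at room temperature, and the 460/530 nm emission ratio was fitted for gain of signal versus DMSO.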
Cellular tumor antigen p53 (Homo sapiens), sequence (P04637 whole entry, looked up): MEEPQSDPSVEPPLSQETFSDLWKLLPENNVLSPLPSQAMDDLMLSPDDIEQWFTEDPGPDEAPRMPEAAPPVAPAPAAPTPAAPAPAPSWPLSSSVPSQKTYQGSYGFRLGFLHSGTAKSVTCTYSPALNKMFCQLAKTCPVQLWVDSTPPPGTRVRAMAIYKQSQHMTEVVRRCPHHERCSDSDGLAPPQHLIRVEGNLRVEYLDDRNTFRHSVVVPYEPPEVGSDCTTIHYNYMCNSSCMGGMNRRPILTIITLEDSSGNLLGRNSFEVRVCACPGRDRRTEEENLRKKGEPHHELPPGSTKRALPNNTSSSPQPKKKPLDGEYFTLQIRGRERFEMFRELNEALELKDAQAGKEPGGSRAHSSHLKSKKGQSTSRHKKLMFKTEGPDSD
Turning to `O=C1C(Cl)=C(Cl)C(=O)c2ccccc21`, the AC50 is 54.1 µM (active) and 67.3 µM (active).
Take `Cl/C=C\C[N+]12CN3CN(CN(C3)C1)C2`: the result was inactive.
The same measure, in the same setting: with `CC(Br)C(=O)O` (stereo not drawn) the entry was “inactive”.
The same measure, in the same setting: with `CC(=O)c1cc(C(C)(C)C)cc2c1CCC2(C)C` the entry was “inactive”; with `COC(=O)c1sccc1S(=O)(=O)NC(=O)Nc1nc(C)nc(OC)n1`, “inactive”; with `CC(C)c1cccc(C(C)C)c1O`, “inactive”.
With `C[C@H]1CCCC(=O)CCC/C=C/c2cc(O)cc(O)c2C(=O)O1`, the AC50 was 12.3 µM (active) and 15.8 µM (active).
For `Clc1ccc(C2(Cn3cncn3)CC(Br)CO2)c(Cl)c1` (stereo not drawn), the result was inactive.
The same measure, in the same setting: with `COc1ccc(C=O)cc1OC` the entry was “inactive”; with `CCCCCCCCCl`, “inactive”.
`C(=NC1CCCCC1)=NC1CCCCC1`: the AC50 is 16.2 µM (active) and the result was inactive.
Regarding `CC(C)C1CCC(Cc2ccc(Cl)cc2)C1(O)Cn1cncn1` (stereo not drawn), the AC50 is 85.6 µM (active).
Regarding `Nc1ncc([N+](=O)[O-])s1`, the result was inactive.

Tested on in another assay: not listed separately
Kind of assay: TOX21_p53_BLA_p4_viability: Viability Assessment in the Tox21 HCT-116 p53 Agonism Beta-lactamase Assay, Phase 4 (AID 2283597).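 Note: hits lower the luminescence signal meaning cytotoxicity.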 An outline of the steps: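 Cytotoxicity as reduced cellular ATP (CellTiter-Glo luminescence, 30 min room temperature), measured in the same wells following the CCF4 FRET p53 reading. Human HCT-116 cells received compounds in DMSO (217-fold dilution) for 16 h.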
Take `O=C1C(Cl)=C(Cl)C(=O)c2ccccc21`: the AC50 is 14.5 µM (active) and 14.4 µM (active).
As to `CC(Br)C(=O)O` (stereo not drawn), the outcome was inactive.
Regarding `COC(=O)c1sccc1S(=O)(=O)NC(=O)Nc1nc(C)nc(OC)n1`, the molecule was classed as inactive.
Take `CC(C)c1cccc(C(C)C)c1O`: the molecule was classed as inactive.
With `C[C@H]1CCCC(=O)CCC/C=C/c2cc(O)cc(O)c2C(=O)O1`, the outcome was inactive.
The same measure, in the same setting: the entry for `Clc1ccc(C2(Cn3cncn3)CC(Br)CO2)c(Cl)c1` (stereo not drawn) is “inactive”; for `CCCCCCCCCl` it is “inactive”.
Turning to `CC(C)C1CCC(Cc2ccc(Cl)cc2)C1(O)Cn1cncn1` (stereo not drawn), the AC50 was 45.7 µM (active).
